The text below walks through data of PubChem BioAssay AID624352 (Sanford-Burnham Center for Chemical Genomics, 2012).

In all, about 360,000 compounds went through this assay and about 2,600 (0.72%) were called active.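 How the source made its calls: active means inhibition of the luminescence signal of 40% or more relative to plate controls, in a single-dose primary screen at 18.75 µM; inactive means the rest.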 What follows is part of a selection rich in actives, with near analogues and random picks from the rest.

This experiment is described as follows: HIF-2a reporter inhibitors, primary screen, luminescence, 786-0 RCC cells (AID 624352). The settings on record: 786-0 RCC cells HIF-2a reporter, luciferase luminescence, overnight; at 18.8 µM; hits give high values.
`Brc1ccc2c(c1)[C@H]1OCC[C@H]1[C@@H](c1cccs1)N2`: the inhibition – broadly, the relative decrease from the control value, in per cent – is -2.71% (inactive). `CCN(CC(=O)Nc1c(F)cccc1F)C(=O)c1ccc(-c2ccc(C(C)=O)cc2)o1`: the inhibition was -53.4% (inactive). In the case of `N#Cc1cccc(NC(=O)COC(=O)c2ccccc2C(=O)c2ccc(Cl)c([N+](=O)[O-])c2)c1` it was 94.8% (active); in that of `OCCC#Cc1ccc(N2C(c3ccsc3)=Cc3ccc(F)cc3C2c2c[nH]c3ccccc23)cc1` (stereo not given), -21.5% (inactive). In the case of `CCOc1cccc(NC(=O)Cn2nc(-c3ccc4c(c3)OCCO4)ccc2=O)c1` it was 3.02% (inactive). With `O=C(CSc1nc2cccc(F)c2c(=O)n1-c1ccccc1)Nc1ccc2c(c1)CCC2` the figure was -5.39% (inactive); with `O=C(CCl)N(Cc1cccc([N+](=O)[O-])c1)c1cccc(Cl)c1`, 40.9% (active); with `Cc1cccc(NC(=O)C2CCCN(C(=O)Nc3ccc(F)cc3)C2)c1C` (stereo not given), 7.56% (inactive). In the case of `CCOc1ccc(NCCC(=O)c2ccc3c(c2)OCO3)cc1`, the inhibition is -129% (inactive). With `O=C(CCCn1c(=O)oc2ccccc21)Nc1cccnc1` the figure was 2.59% (inactive); with `Cc1nnnn1/C(=C\c1ccccc1)C(=O)OCC(=O)N1CC2(C)CC1CC(C)(C)C2` (stereo not given), 50.7% (active). Take `CCSc1sc(CC)cc1C=O`: the inhibition was 18.8% (inactive). With `COc1cccc(CNC(=O)C2CCCN(c3ncnc4c3nc3n4CCCCC3)C2)c1` (stereo not given) the figure was 0.819% (inactive); with `COCc1cc(=O)n2[nH]c(C)c(-c3ccccc3)c2n1`, 11.1% (inactive); with `COc1ccc(-c2nc(-c3ccccc3)no2)c(OC)c1`, 58.9% (active). With `CN(C)S(=O)(=O)c1cc(NC(=O)CN2C(=O)NC3(CCCc4ccccc43)C2=O)ccc1Cl` (stereo not given) the figure was 12.2% (inactive); with `CC1CN(C(=O)COC(=O)c2cccc(NS(=O)(=O)c3ccccc3)c2)CC(C)O1` (stereo not given), 10.2% (inactive). With `O=C(CNCc1ccc(Cl)cc1)Nc1cccc(C(=O)O)c1` the figure was 2.72% (inactive); with `CC(C)c1ccc2c(c1)c(SC(C)(C)C)c(CC(C)(C)C(=O)O)n2Cc1ccc(Cl)cc1`, -26.8% (inactive); with `Cc1ccc(N2CC(C(=O)N3CCC4(CC3)CC(=O)c3ccccc3O4)CC2=O)cc1C` (stereo not given), 2.59% (inactive).

`OC(c1ccccc1)c1nccn1Cc1ccccc1` (stereo not given): the inhibition was 6.44% (inactive). In the case of `COc1ccccc1CN(C)c1nnnn1-c1ccccc1` it was 15.6% (inactive); in that of `CC(=O)Nc1cc(-c2ccccc2N(C)C)cn2c(-c3ccc(F)c(Cl)c3)cnc12`, -0.208% (inactive). With `CC(NC(=O)CC1SC(N)=NC1=O)c1ccccc1` (stereo not given) the figure was 6.27% (inactive); with `COc1ccc(C(=O)Nc2ccccc2C(=O)N/N=C/c2ccc(O)c(OC)c2)cc1`, 69.5% (active); with `COc1ccc(CC(N)c2csc(NC(=O)NC(c3ccccc3)c3ccccc3)n2)cc1` (stereo not given), 4.75% (inactive). With `CC(OC(=O)c1ccccc1NCCO)C(=O)Nc1ccnn1C(C)C` (stereo not given) the figure was 10% (inactive).

In the case of `O=[N+]([O-])c1c(NCCO)cc(Sc2nc3ccccc3s2)c2nonc12`, the inhibition is 87% (active). As to `Cc1ccc(N(Cc2cc(=O)[nH]c3ccccc23)C(=O)CCl)cc1`, the inhibition was 45.7% (active). `CCOCCCN(C(=O)Cn1nnc(-c2ccc(OC)c(OC)c2)n1)C(CC)C(=O)NC1CCCC1` (stereo not given): the inhibition was 18.1% (inactive). With `CC1(C(=O)NS(=O)(=O)C2CC2)CCCN(C(=O)CSc2ccccc2)C1` (stereo not given) the figure was 6.93% (inactive); with `CCN(CC)CC(=O)Nc1nn(-c2ccccc2)nc1C(N)=O`, 4.53% (inactive). With `CNC(=O)NC(=O)C(C)N1CCN(C/C=C/c2ccccc2)CC1` (stereo not given) the figure was 16.3% (inactive); with `CN(C)/C=C(/C(=O)c1ccccc1)S(=O)(=O)c1ccc(Cl)cc1`, -9.32% (inactive).

On to `O=C(NC(=S)N1CCN(Cc2ccccc2)CC1)c1ccccc1`, for which the inhibition was 3.06% (inactive). In the case of `O=C(Nc1ccccc1Cl)/C(Cl)=C(\Cl)S(=O)c1ccccc1` (stereo not given) it was 95.4% (active). With `COc1ccc(Br)cc1S(=O)(=O)N1CCN=C1C` the figure was 13.2% (inactive); with `CCC1Oc2ccccc2N(CC(=O)NCCCN2CCN(CC)CC2)C1=O` (stereo not given), 4.83% (inactive). As to `COc1ccc(C2/C=C\CN(CC(C)C)CC(=O)N2Cc2ccc(F)cc2)cc1` (stereo not given), the inhibition is 4.31% (inactive). In the case of `Cc1cccc(NC(=O)c2nc(S(=O)(=O)Cc3ccccc3)ncc2Cl)c1`, the inhibition was 86.7% (active). In the case of `COc1cc(/C=N/NC(=O)Nc2ccccc2)ccc1OCCOc1ccccc1C` it was -9.55% (inactive); in that of `O=C(NCCC(=O)N1O[C@@H]2C=C[C@H]1C2)OCC1c2ccccc2-c2ccccc21`, 3.4% (inactive). As for `COc1cc2c(cc1OC)CC1(CCCCC1)N=C2`, the inhibition was 10.1% (inactive).

Regarding `O=C(CS(=O)(=O)Cc1ccccc1)Nc1cccnc1`, the inhibition was -1.93% (inactive). As for `O=C(c1ccccc1Cl)N(Cc1ccccc1F)N1C(=O)CCCC1=O`, the inhibition was 16.7% (inactive). In the case of `CN(C(=O)CN1C(=O)/C(=C/c2ccc(Cl)cc2)SC1=S)C1CCS(=O)(=O)C1` (stereo not given) it was -14% (inactive). In the case of `CSC1=NCCN1C(=O)c1ccc(S(=O)(=O)N2CCOCC2)cc1` it was 4.81% (inactive).

As for `COc1ccc(NC(=O)C2C3C=CC(C3)C2C(=O)NCc2ccccn2)c(OC)c1` (stereo not given), the inhibition was 10.9% (inactive). With `c1ccc(-c2ccnc3nc(-n4cccc4)nn23)cc1` the figure was -8.27% (inactive); with `O=C1CCC(C(=O)OCC(=O)Nc2ccc(OC(F)F)cc2)=NN1`, -7.05% (inactive). With `COc1cc2c(cc1O)C(SC)=NC(C)(C)C2` the figure was 89.4% (active); with `COC(=O)[C@H](CC(C)C)NC(=O)N1CCCCC1C` (stereo not given in full), 10.8% (inactive); with `Cc1cccc(C(=O)Nc2ccc(C(=O)/C=C/c3cccs3)cc2)c1`, -134% (inactive).

For the compound `Cc1cccc(OCC(=O)OCC(=O)Nc2ccc(Cl)cn2)c1`, the inhibition was 11.3% (inactive). With `Cc1ccc(C2=NN(C(=O)CSc3nc(N)cc(N)n3)C(c3ccco3)C2)cc1` (stereo not given) the figure was 24.9% (inactive); with `CN(C)CCNC(=O)c1ccc(Cl)c2cc3ccccc3nc12`, 43.6% (active); with `Cc1ccc(S(=O)(=O)N(C)C)cc1NC(=O)COC(=O)C1COc2ccccc2O1` (stereo not given), 3.99% (inactive). In the case of `O=C(Cc1cccc2ccccc12)NNC(=O)Nc1ccc(Cl)cc1`, the inhibition was -196% (inactive). On to `C[C@@H]1CN([C@@H](C)CO)C(=O)c2cccc(NS(=O)(=O)c3ccc(F)cc3)c2O[C@H]1CN(C)C(=O)NC1CCCCC1`, for which the inhibition was -10.3% (inactive). With `COc1cc2c(cc1OC)C(Nc1ccc(S(N)(=O)=O)cc1)=NC(C)(C)C2` the figure was 8.2% (inactive).
